Results taken from PubChem BioAssay AID1578 (Sanford-Burnham Center for Chemical Genomics, 2009).
Among all 290,000 compounds or so, about 3,000 (1%) were called active. The list comes from a sample in which actives are over-represented; it also holds similar structures and randomly drawn compounds. A number with no mark means an inactive call. No stated cut-off is given here; in the data, active means inhibition mostly above about 36% (no sharp cut-off); inactive means mostly below about 34%.

Test: NOD1 signaling inhibitors, primary screen, cell-based, luminescence, uHTS (AID 1578);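 further: HEK-293T reporter cells stimulated with the NOD1 agonist gamma-tri-DAP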
Details: NOD1-driven NF-kB luciferase reporter cells, at 4 µM, hits give high values

Question: For `COc1cc(C(=O)N/N=C/c2ccc3c(c2)c2ccccc2n3C)ccc1O`, which inhibition is on record?
Answer: 32.9%

Question: Which inhibition does the source give for `COc1ccc(/C=N\NC(=O)c2ccccc2F)cc1COc1ccc(F)cc1F` here?
Answer: 31.2%

Question: Which inhibition does the source give for `COCCCN=C1NN=C(c2cc(C)n(Cc3ccccc3Cl)c2C)CS1` here?
Answer: -46.7%

Question: Which inhibition does the source give for `COc1cccc(NC(=O)N2CCCC(C(=O)NCc3ccc(F)cc3)C2)c1` (configuration not stated) here?
Answer: -13.5%

Question: For `CCN(CC)C(=S)SC1=CCS(=O)(=O)C1`, which inhibition is on record?
Answer: -17.5%

Question: For `Cc1ccc(N(CC(=O)Nc2ccc3c(c2)OCCO3)S(C)(=O)=O)cc1`, which inhibition is on record?
Answer: -32.2%

Question: For `O=[N+]([O-])c1ccc(-c2ccc(/C=N/Nc3nc(N4CCCCC4)nc(N4CCCCC4)n3)o2)cc1`, which inhibition is on record?
Answer: 7.6%

Question: For `Cc1cc(C)nc(-n2nc(C)c(Br)c2Nc2ccc(Br)cc2)n1`, which inhibition is on record?
Answer: -10.9%

Question: With `CC(c1ccco1)N(C(=O)C12CC3CC(CC(C3)C1)C2)c1ccccn1` (configuration not stated) as the compound, how does the inhibition read?
Answer: 17.1%

Question: For `CC(=O)c1cc2c(cc1NC(=O)CN1CCCCCCC1)OCO2`, which inhibition is on record?
Answer: -24.2%

Question: For `COCCCNC(=S)Nc1ccccc1C`, which inhibition is on record?
Answer: -13.2%

Question: For `COc1ccc(-c2coc3c(C)c4oc(=O)c(CCC(=O)O)c(C)c4cc23)cc1`, which inhibition is on record?
Answer: 10.4%

Question: Which inhibition does the source give for `O=S(=O)(c1cccs1)N1CCN(S(=O)(=O)c2cccs2)CC1` here?
Answer: -16.1%

Question: Which inhibition does the source give for `CCC(CC)C(=O)N1c2ccc(F)cc2CCC1C` (configuration not stated) here?
Answer: 8%

Question: With `CN(c1ccc2nc3ccccc3c(=O)n2n1)C1CCCCC1` as the compound, how does the inhibition read?
Answer: 92.5% (active)

Question: Which inhibition does the source give for `C=C1C(C(=O)Nc2ccc(F)cc2)C1C(=O)Nc1ccc(F)cc1` (configuration not stated) here?
Answer: 3.1%

Question: With `Fc1ccc2c(c1)C(c1ccncc1)=NNC(c1ccccc1)=N2` as the compound, how does the inhibition read?
Answer: 16%

Question: Which inhibition does the source give for `Nc1ccc(-c2nc3ccc(C(=O)O)cc3s2)cc1` here?
Answer: 89.8% (active)

Question: For `Cc1nc([N+](=O)[O-])c(Br)n1CC(=O)c1ccc(Br)cc1`, which inhibition is on record?
Answer: 44.8%

Question: For `Cc1cc(C(=O)CN2C(=O)c3ccccc3C2=O)c(C)n1Cc1cccs1`, which inhibition is on record?
Answer: 13.2%

Question: Which inhibition does the source give for `COc1ccc(OCC(=O)NNc2c3ccccc3nc3ccccc23)cc1` here?
Answer: 76.7% (active)

Question: For `CC(C)(CO)N=Cc1c(O)[nH]c2ccccc12`, which inhibition is on record?
Answer: -14.8%

Question: With `Cc1c(CCC(=O)NCCC(=O)O)c(=O)oc2cc3occ(-c4ccccc4)c3cc12` as the compound, how does the inhibition read?
Answer: -7.4%

Question: For `Cc1n(Cc2ccccc2)c2ccccc2[n+]1Cc1ccccc1`, which inhibition is on record?
Answer: 19.4%

Question: For `O=C(Nc1cccc(Cl)c1)c1cccnn1`, which inhibition is on record?
Answer: -9.2%

Question: For `O=C(CSc1nc2ncc(Br)cc2[nH]1)c1ccc([N+](=O)[O-])cc1`, which inhibition is on record?
Answer: -15.6%

Question: With `COc1ccc(N(CC(=O)NCc2ccco2)C(=O)CNS(=O)(=O)c2ccc(Cl)cc2)cc1` as the compound, how does the inhibition read?
Answer: 4.6%

Question: For `O=C(/C=C/c1ccccc1)c1ccccn1`, which inhibition is on record?
Answer: -15.9%

Question: Which inhibition does the source give for `Cc1c(C(=O)N2CCN(c3ccccc3F)CC2)oc2c1C(=O)CC(C)(C)C2` here?
Answer: 0%

Question: With `N#CC1=C(SCC(=O)NC2CC2)NC(=O)C(C#N)C12CCCCC2` (configuration not stated) as the compound, how does the inhibition read?
Answer: 15.7%

Question: With `Cc1ccc(/C=N/Nc2cccc(C(=O)O)c2)s1` as the compound, how does the inhibition read?
Answer: 4.1%

Question: With `C(=N\Nc1nc2ccccc2[nH]1)/c1ccncc1` as the compound, how does the inhibition read?
Answer: -22%

Question: For `O=c1cc(NS(=O)(=O)c2ccccc2)nc(SCc2c(Cl)cccc2Cl)[nH]1`, which inhibition is on record?
Answer: 102% (active)

Question: Which inhibition does the source give for `CC(C)Nc1nc(Cl)nc(N(C#N)CN2C(=O)c3ccccc3S2(=O)=O)n1` here?
Answer: -4.8%

Question: With `Cc1[nH]nc(Nc2ccccc2)c1[N+](=O)[O-]` as the compound, how does the inhibition read?
Answer: 75.5% (active)

Question: With `CC1CCCCC1NC(=O)CN1C(=O)CSc2cc(S(=O)(=O)N3CCCCCC3)ccc21` (configuration not stated) as the compound, how does the inhibition read?
Answer: -19.4%

Question: For `O=C(NCC(Cl)c1ccc2ccccc2c1)c1c(F)cccc1F` (configuration not stated), which inhibition is on record?
Answer: 31.2% (active)

Question: Which inhibition does the source give for `O=C(NC1=NCCS1)C12CC3CC(CC(C3)C1)C2` here?
Answer: -23.8%

Question: For `Cc1ccc(C(=O)CSc2nnc(-c3ccccc3N)n2C)cc1C`, which inhibition is on record?
Answer: -30.8%

Question: With `CCOC(=O)CN1C(=O)S/C(=C/c2ccc(O)c([N+](=O)[O-])c2)C1=O` as the compound, how does the inhibition read?
Answer: -4.5%

Question: Which inhibition does the source give for `COc1ccc(C(CC(=O)c2ccccc2)CC(=O)c2ccccc2)cc1OC` here?
Answer: -7.4%

Question: With `Cc1ccc2occ(/C=N/NC(=O)c3ccccc3C)c(=O)c2c1` as the compound, how does the inhibition read?
Answer: 49% (active)

Question: Which inhibition does the source give for `COc1ccc(N2CCN(C(=O)c3ccc(CNS(=O)(=O)c4cc(C)ccc4C)cc3)CC2)cc1` here?
Answer: -18.8%

Question: With `Cc1ccc(OCCNC(=O)c2ccc3c(c2)OCO3)cc1` as the compound, how does the inhibition read?
Answer: -63.7%

Question: For `O=Cc1ccc(OC(=O)CCCCC(=O)Oc2ccc(C=O)cc2)cc1`, which inhibition is on record?
Answer: 4.4%

Question: Which inhibition does the source give for `BrC(=C\c1ccccc1)/C=N/n1cnnc1` here?
Answer: 66.7% (active)

Question: Which inhibition does the source give for `COc1ccc2c(CC(=O)NCCN3C(=O)S/C(=C\c4cccnc4)C3=O)coc2c1` here?
Answer: 68% (active)

Question: Which inhibition does the source give for `Cc1ccc(N(C(C)C(=O)Nc2cccc(N(C)S(C)(=O)=O)c2)S(C)(=O)=O)cc1` (configuration not stated) here?
Answer: -21.2%

Question: For `O=S(=O)(NCc1ccco1)c1ccc(Cl)nc1`, which inhibition is on record?
Answer: -15.7%

Question: For `O=C(Nc1cccnc1)c1cc(-c2ccc(Br)cc2)nc2ccccc12`, which inhibition is on record?
Answer: -14.6%

Question: Which inhibition does the source give for `CCN1C(=O)c2ccccc2Sc2ccc(C(=O)NC(C)C)cc21` here?
Answer: 0.6%

Question: Which inhibition does the source give for `Cc1nc(-c2cccc(NC(=O)c3ccco3)c2)cs1` here?
Answer: -30.5%

Question: With `O=[N+]([O-])c1cc([N+](=O)[O-])c(Oc2c(Cl)cccc2Cl)cc1NN1CCCCC1` as the compound, how does the inhibition read?
Answer: -4.9%

Question: Which inhibition does the source give for `C/C(=N\NC(=O)c1nnn(-c2nonc2N)c1CN(C)c1ccccc1)c1cccs1` here?
Answer: -19.9%

Question: Which inhibition does the source give for `CCc1ccc(C(=O)c2cncc(Br)c2)cc1` here?
Answer: -3.9%

Question: With `CCCCn1c(=O)[nH]c(=O)c2c1nc(Cn1ncc(Cl)c(Cl)c1=O)n2CCC` as the compound, how does the inhibition read?
Answer: 85% (active)

Question: For `COc1ccc(N2CCN(C(=O)CSc3nnc4c(C)cc5ccccc5n34)CC2)cc1`, which inhibition is on record?
Answer: -15.6%

Question: With `C=CCNC(=O)COc1ccc(Oc2ccccc2)cc1` as the compound, how does the inhibition read?
Answer: 52.1% (active)

Question: For `Cn1nnnc1SCC(=O)N1CCN(C(=O)c2ccco2)CC1`, which inhibition is on record?
Answer: -32.2%

Question: For `COc1cc(/C=N/Nc2nc(-c3ccc(S(=O)(=O)N(C)C)cc3)cs2)ccc1O`, which inhibition is on record?
Answer: 31.8% (active)

Question: Which inhibition does the source give for `N#CC(C(=O)OC1CCCCC1)c1nc2ccccc2nc1N1CCCCC1` (configuration not stated) here?
Answer: 4.5%

Question: With `CC(C)NC(=O)c1ccc(COc2ccc(C(C)(C)C)cc2)o1` as the compound, how does the inhibition read?
Answer: 29.6% (active)

Question: With `COC(=O)CC(NS(=O)(=O)c1cccs1)c1ccc2c(c1)OCO2` (configuration not stated) as the compound, how does the inhibition read?
Answer: -20.9%

Question: With `CCNC(=O)Cc1c(OC)ccc2cc(Br)ccc12` as the compound, how does the inhibition read?
Answer: -58.1%

Question: With `O=S(=O)(NCc1ccc(F)cc1)c1ccc(-n2cnnn2)cc1` as the compound, how does the inhibition read?
Answer: -14.1%

Question: With `C1=Nc2c(Nc3ccccc3)ncnc2Oc2ccccc21` as the compound, how does the inhibition read?
Answer: -21%

Question: Which inhibition does the source give for `O=C(C1=NN[C@@H]2C(=O)N(c3cccc(F)c3)C(=O)[C@H]12)c1ccc2ccccc2n1` here?
Answer: -47%

Question: Which inhibition does the source give for `Cc1nnc(NC(=O)C2CCCN(S(=O)(=O)Cc3ccccc3)C2)s1` (configuration not stated) here?
Answer: -8.7%

Question: For `O=C(CSc1nc2scc(-c3ccccc3)c2c(=O)[nH]1)NC1CCCCC1`, which inhibition is on record?
Answer: 67.6% (active)

Question: For `Cc1ccccc1C(=O)Nc1cc(-c2cc(C(C)(C)C)oc2C)nn1C`, which inhibition is on record?
Answer: -3.8%

Question: For `COc1ccccc1N=c1oc2c(OC)cccc2cc1C(=O)NCc1ccco1`, which inhibition is on record?
Answer: -182%

Question: For `COc1ccc(NC(=O)NNC(=O)c2ccc(-c3ccccc3)cc2)cc1`, which inhibition is on record?
Answer: -26.8%

Question: With `COc1ccc(NC(=O)c2cc(-c3cc(OC)c(OC)c(OC)c3)nc3ccccc23)cc1OC` as the compound, how does the inhibition read?
Answer: 43.8%

Question: With `COc1cc2[nH]c(=O)n(CCC(=O)NCc3cccnc3)c(=O)c2cc1OC` as the compound, how does the inhibition read?
Answer: -17.4%

Question: With `Cc1nc2c(ccc3nc(NC(=O)Cc4ccccc4)sc32)s1` as the compound, how does the inhibition read?
Answer: -51.4%

Question: With `Cc1nc2sc(C(c3ccc(F)cc3)N3CCOCC3)c(O)n2n1` (configuration not stated) as the compound, how does the inhibition read?
Answer: 0.4%

Question: For `N#Cc1c(Nc2ccccc2)sc(C(=O)c2ccc(F)cc2)c1N`, which inhibition is on record?
Answer: 5.2%

Question: With `CC(=O)Nc1cccc(C(=O)/C=C/c2ccc(C)cc2)c1` as the compound, how does the inhibition read?
Answer: 34.7%

Question: With `CC1=C(C(=O)OCc2ccccc2)C(c2ccc(Cl)cc2)NC(=O)N1C` (configuration not stated) as the compound, how does the inhibition read?
Answer: -1.2%

Question: With `O=C(Cc1ccc([N+](=O)[O-])cc1)N1CCN=C1SCc1ccccc1` as the compound, how does the inhibition read?
Answer: -5%

Question: For `Cc1cc(C)n(C(=O)/C(C#N)=N\Nc2ccccc2[N+](=O)[O-])n1`, which inhibition is on record?
Answer: -30.2%

Question: With `COc1cccc(CNC(=O)CSCc2cnn(-c3ccccc3)c2-n2cccc2)c1` as the compound, how does the inhibition read?
Answer: 19.5%

Question: Which inhibition does the source give for `CCOC(=O)C(C)NC(=O)c1cn(-c2ccc(OC)cc2)c(=O)c2ccccc12` (configuration not stated) here?
Answer: 1.9%

Question: Which inhibition does the source give for `Cc1ccc(Cn2nnc3c(=O)n(Cc4cc(C)ccc4C)cnc32)cc1` here?
Answer: -9.7%

Question: For `COC(=O)N/N=C/c1cc(C)n(-c2ccc(F)cc2)c1C`, which inhibition is on record?
Answer: -30%

Question: Which inhibition does the source give for `COc1cc(/C=N/O)cc(Br)c1OC` here?
Answer: 6.6%

Question: Which inhibition does the source give for `CCCc1nc(SCC(=O)N2CCN(c3ccccc3)CC2)c2c(=O)n(C)c(=O)n(C)c2n1` here?
Answer: 9%

Question: Which inhibition does the source give for `Cc1nc2cc(NC(=O)c3ccc(Br)s3)ccc2s1` here?
Answer: -42.5%

Question: Which inhibition does the source give for `O=C(O)CSc1nnc(-c2ccc(Cl)cc2Cl)n1-c1ccc(Br)cc1` here?
Answer: 14.7%

Question: Which inhibition does the source give for `COc1cc(C(=O)N2CCCCCCC2)ccc1OC1CCN(C(C)=O)CC1` here?
Answer: -27.7%

Question: Which inhibition does the source give for `O=Cc1cn(CCC(=O)O)nc1-c1cccc(Br)c1` here?
Answer: -28.9%

Question: For `CCN(CC)c1ccc(N2C(=O)/C(=C\c3cccs3)SC2=S)cc1`, which inhibition is on record?
Answer: -102%

Question: Which inhibition does the source give for `Cc1c(C#N)c(NC(=O)CCl)n(Cc2ccc(F)cc2)c1C` here?
Answer: 94.1% (active)

Question: Which inhibition does the source give for `CCCCCCCCSc1nnc(/N=C/N(C)C)s1` here?
Answer: -11.4%

Question: For `Cc1csc2c(N3CCN(C(=O)Nc4ccc(OC(F)(F)F)cc4)CC3)ncnc12`, which inhibition is on record?
Answer: 22.6%

Question: Which inhibition does the source give for `Cc1cccc(NS(=O)(=O)c2cc(NC(=O)CC(=O)c3ccc([N+](=O)[O-])cc3)ccc2C)c1` here?
Answer: 41.5%

Question: For `O=[N+]([O-])c1ccc(Sc2nnnn2-c2ccccc2)c(Cl)c1`, which inhibition is on record?
Answer: -1%
